Test results from PubChem BioAssay (NCATS).
Records with an inconclusive call do not appear. Calls of active or inactive are those of the source. Unless noted, the call rests on the fitted dose curve; in most records, active means well fitted curve in the direction sought with a large enough effect; inconclusive means small, poorly fitted or top-dose-only effect, or another doubt; inactive means no such curve, though single readings can be large; an effect the other way counts as inactive or inconclusive.

Columns and labels:
[1] = target: Pyruvate kinase (Leishmania mexicana) (UniProt Q27686); experiment: qHTS Validation Assay for Inhibitors of Leishmania Mexicana Pyruvate Kinase (AID 945);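 further: 0% = DMSO only neutral control wells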; conditions: purified L. mexicana pyruvate kinase, enzyme activity, E451W mutant enzyme; series mostly up to 57.5 µM
Summary of the method: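 Substrate mix (0.5 mM PEP, 0.1 mM ADP, 7 mM MgCl2, 50 mM KCl, pH 7.2 imidazole) received compound by pin tool, then 0.2 nM LmPYK E451W. After 1 h at room temperature, PKLight was added and luminescence measured.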

[2] = target: Alpha-galactosidase (Coffea arabica) (UniProt Q42656); experiment: Counterscreen for Glucocerebrosidase Inhibitors: qHTS Assay for Coffee Bean alpha-Galactosidase at pH 4.5 (AID 957); conditions: purified coffee bean alpha-galactosidase, fluorogenic substrate; series mostly up to 76.9 µM;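 further: plate controls were enzyme alone for no effect and no enzyme for full effect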
Summary of the method: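 AC50 values derive from Hill-equation modeling of concentration-response data, normalized to no-enzyme and full-activity controls. The pH 4.5 citrate assay used 2 nM coffee bean enzyme and 80 uM fluorogenic substrate for 20 min.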

[3] = target: Alpha-galactosidase A (Homo sapiens) (UniProt P06280); experiment: Counterscreen for Glucocerebrosidase Inhibitors: qHTS Assay for Human alpha-Galactosidase at pH 4.5 (AID 992); conditions: purified enzyme, fluorogenic substrate; series mostly up to 76.9 µM; further: 0% is about no effect
Summary of the method: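 Enzyme at 2 nM final was combined with compound (0.7 nM to 77 uM) and 80 uM 4-methylumbelliferyl alpha-D-galactopyranoside in 50 mM citric acid, 0.005% Tween-20, pH 4.5. After 20 min at room temperature, fluorescence was read (Ex 365/Em 440 nm); AC50 came from Hill fits.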

[4] = target: alpha-glucosidase (Oryza sativa, rice) (UniProt Q653V4); experiment: Counterscreen for Glucocerebrosidase Inhibitors: qHTS Assay for Rice alpha-Glucosidase at pH 5.0 (AID 997); conditions: rice alpha-glucosidase enzyme activity; series mostly up to 76.9 µM;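 further: 0% = full activity with enzyme and -100% = basal without enzyme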
Summary of the method: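 Rice alpha-glucosidase (4 nM final) with 400 uM 4-methylumbelliferyl-alpha-D-glucopyranoside in citrate buffer pH 5.0, 20 min at room temperature, stopped at pH 10; fluorescence 365/440 nm, compounds 0.7 nM–77 uM, AC50 from Hill fits.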

[5] = target: Alpha-galactosidase (Coffea arabica) (UniProt Q42656); experiment: Counterscreen for Glucocerebrosidase Inhibitors: qHTS Assay for Coffee Bean alpha-Galactosidase at pH 5.9 (AID 998); conditions: coffee bean alpha-galactosidase enzyme assay; series mostly up to 76.9 µM;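 further: plate controls were uninhibited enzyme for no effect and no-enzyme basal signal for full effect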
Summary of the method: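 Green coffee bean enzyme (2 nM final) was incubated with compounds (0.7 nM–77 uM) and 4-methylumbelliferyl alpha-D-galactopyranoside (80 uM) in citrate buffer pH 5.9, 20 min at room temperature. High-pH stop; fluorescence 365/440 nm; AC50 from Hill fits.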

[6] = target: Cytochrome P450 2C9 (Homo sapiens) (UniProt P11712); experiment: qHTS Assay for Inhibitors and Substrates of Cytochrome P450 2C9 (AID 883); conditions: recombinant CYP2C9, luciferin-H luminescence, 60 min; series mostly up to 57.1 µM; further: on the % scale 0 is the no-effect control and ±100 the full control effect; nearly all actives have a fitted effect of over 60% in size
Summary of the method: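 CYP2C9 deoxyluciferin hydroxylation, 37C, 60 min with NADPH regeneration; 10nM enzyme, 100uM Luciferin-H (KM). Glo detection reagent stopped reaction; luminescence normalized to sulphaphenazole (57uM) full inhibition.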

[7] = qHTS Assay for Identification of Small Molecule Agonists for Hypoxia Response Element Signaling Pathway (AID 914; active means well fitted activation curve with a large enough effect in the signal ratio, with a control signal flat, not every such curve was filed as active; the % refers to the signal ratio; further: % of control where 0% means no effect); conditions: ME-180 (cervical carcinoma) HRE-bla reporter, beta-lactamase ratio, CoCl2, 17 h; activation: stronger effect = higher value
Summary of the method: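 Read-out: CCF4 FRET ratio of 460nm to 530nm emission (excitation 405nm) after 2.5 hours at room temperature, taken from HRE-bla ME-180 cells that had been exposed to compound and EC50 CoCl2 for 17 hours.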

[8] = tested on: CP265; experiment: qHTS profiling for inhibitors of Plasmodium falciparum proliferation (AID 504749);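 further: 0% = DMSO vehicle and full inhibition = artemisinin control; nearly all actives have a fitted effect of over 60% in size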; conditions: P. falciparum in erythrocytes, SYBR Green DNA, 72 h; series mostly up to 12.8 µM
Summary of the method: (§1)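 P. falciparum-infected erythrocytes (0.3% parasitemia, 2.5% hematocrit final) were exposed to compounds for 72 h at 37 C in 5% CO2, then lysed with SYBR Green buffer overnight at room temperature; parasite DNA fluorescence was normalized to artemisinin and DMSO controls.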

[9] = tested on: CP335; experiment: as above; conditions: P. falciparum in erythrocytes, SYBR Green DNA, 72 h; series mostly up to 12.8 µM
Summary of the method: as §1

[10] = tested on: DIV17; experiment: as above; conditions: P. falciparum in erythrocytes, SYBR Green DNA, 72 h; series mostly up to 28.7 µM
Summary of the method: as §1

Alpha-galactosidase (Coffea arabica), sequence (Q42656 whole entry, looked up): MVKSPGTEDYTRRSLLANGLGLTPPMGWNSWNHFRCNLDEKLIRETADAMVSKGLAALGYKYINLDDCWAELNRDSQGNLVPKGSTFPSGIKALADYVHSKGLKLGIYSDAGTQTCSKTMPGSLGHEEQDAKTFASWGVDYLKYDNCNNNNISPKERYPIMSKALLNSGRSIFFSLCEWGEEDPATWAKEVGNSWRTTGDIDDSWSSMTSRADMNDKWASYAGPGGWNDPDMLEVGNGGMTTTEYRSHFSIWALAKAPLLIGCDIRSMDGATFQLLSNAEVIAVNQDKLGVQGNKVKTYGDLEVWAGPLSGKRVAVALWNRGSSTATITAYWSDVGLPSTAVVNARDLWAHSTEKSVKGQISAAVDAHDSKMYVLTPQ
Alpha-galactosidase A (Homo sapiens), sequence (P06280 whole entry, looked up): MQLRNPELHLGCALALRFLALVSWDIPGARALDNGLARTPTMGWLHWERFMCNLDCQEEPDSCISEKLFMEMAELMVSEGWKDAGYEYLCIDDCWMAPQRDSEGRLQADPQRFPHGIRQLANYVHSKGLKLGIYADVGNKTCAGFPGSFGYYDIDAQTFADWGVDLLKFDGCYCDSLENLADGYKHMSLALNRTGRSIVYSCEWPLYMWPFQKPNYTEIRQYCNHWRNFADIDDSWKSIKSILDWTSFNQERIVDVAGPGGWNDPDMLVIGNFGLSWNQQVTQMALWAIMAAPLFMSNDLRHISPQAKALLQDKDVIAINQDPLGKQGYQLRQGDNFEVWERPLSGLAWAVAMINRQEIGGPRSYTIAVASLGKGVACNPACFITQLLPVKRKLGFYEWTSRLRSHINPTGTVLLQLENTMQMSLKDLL
Pyruvate kinase (Leishmania mexicana), sequence (Q27686 2-499 E452W): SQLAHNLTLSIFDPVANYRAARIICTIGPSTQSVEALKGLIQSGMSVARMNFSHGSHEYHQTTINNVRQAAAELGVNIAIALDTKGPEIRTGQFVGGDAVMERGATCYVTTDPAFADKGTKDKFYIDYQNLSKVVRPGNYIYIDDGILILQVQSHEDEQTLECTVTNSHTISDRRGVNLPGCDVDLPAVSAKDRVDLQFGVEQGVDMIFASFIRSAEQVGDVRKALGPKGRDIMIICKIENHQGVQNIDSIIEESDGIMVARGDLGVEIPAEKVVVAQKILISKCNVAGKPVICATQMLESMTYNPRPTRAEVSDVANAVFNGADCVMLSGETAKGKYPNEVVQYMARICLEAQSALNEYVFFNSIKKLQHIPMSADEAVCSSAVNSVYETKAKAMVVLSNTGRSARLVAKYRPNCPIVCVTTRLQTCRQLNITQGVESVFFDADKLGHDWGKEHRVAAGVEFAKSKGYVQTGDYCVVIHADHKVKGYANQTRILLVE
Cytochrome P450 2C9 (Homo sapiens), sequence (P11712 whole entry, looked up): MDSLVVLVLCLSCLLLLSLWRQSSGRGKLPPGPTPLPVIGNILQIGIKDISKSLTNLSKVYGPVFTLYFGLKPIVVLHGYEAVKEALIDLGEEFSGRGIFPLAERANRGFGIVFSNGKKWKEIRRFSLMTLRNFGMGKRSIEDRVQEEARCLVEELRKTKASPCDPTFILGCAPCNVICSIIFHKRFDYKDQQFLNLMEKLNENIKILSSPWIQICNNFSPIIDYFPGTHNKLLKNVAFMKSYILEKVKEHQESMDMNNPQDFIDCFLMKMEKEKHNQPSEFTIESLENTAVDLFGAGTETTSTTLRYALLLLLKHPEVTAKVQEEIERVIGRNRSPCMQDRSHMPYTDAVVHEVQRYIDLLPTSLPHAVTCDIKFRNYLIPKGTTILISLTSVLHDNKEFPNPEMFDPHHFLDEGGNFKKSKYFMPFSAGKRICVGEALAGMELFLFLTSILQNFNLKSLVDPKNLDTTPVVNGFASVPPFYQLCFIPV

C[C@H](NC(C)(C)C)C(=O)c1cccc(Cl)c1
inactive: Potency [1] | outcome [2] | outcome [3] | outcome [4] | outcome [5]

CCC[C@@](C)(COC(N)=O)COC(=O)NC(C)C
inactive: Potency [6] | activation [7] -3.35%

CN(C)C(=O)Oc1cc(OC(=O)N(C)C)cc([C@@H](O)CNC(C)(C)C)c1
inactive: Potency [8] | Potency [9] | Potency [10]
